In all, about 5,500 compounds went through this assay and about 2,000 (36%) were called active. About 18% were inconclusive and are not listed. Cut-off read from the data, not from the text of the source: active = normalized growth mostly below about 0.91 (no sharp cut-off); inconclusive = no clear call, values can overlap the other calls; inactive = mostly above about 0.92. The list shows a part of the results.
Experiment: chemical genetic growth profiling, strain panel (AID 1159580);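 note: tested at 20 µM; growth read once vehicle control cultures reached saturation at 30 °C; 1 = growth at the plate median or of vehicle wells; lower values mean less growth of the strain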
Details: growth OD

Measured: normalized growth

CNC(=O)CSP(=S)(OC)OC
inactive: S. cerevisiae deletion strains, locus YJR075W, strain HOC1, hits give low values 1.02 | S. cerevisiae deletion strains, locus YKL009W, strain mrt4, hits give low values 1 | S. cerevisiae deletion strains, locus YKL068W, hits give low values 1.01 | S. cerevisiae deletion strains, locus YKL085W, strain MDH1 (second series), hits give low values 1.01 | S. cerevisiae deletion strains, locus YKL085W, strain MDH1, hits give low values 1.01 | S. cerevisiae deletion strains, locus YKL160W, strain elf1, hits give low values 1.01 | S. cerevisiae deletion strains, locus YKL190W, strain CNB1, hits give low values 0.979 | S. cerevisiae deletion strains, locus YKR001C, strain vps1, hits give low values 1.02 | S. cerevisiae deletion strains, locus YKR026C, strain gcn3, hits give low values 1.01 | S. cerevisiae deletion strains, locus YKR091W, strain srl3, hits give low values 1.02 | S. cerevisiae deletion strains, locus YLL001W, strain dnm1, hits give low values 1.01 | S. cerevisiae deletion strains, locus YLL026W, hits give low values 1.02 | S. cerevisiae deletion strains, locus YLL041C, strain sdh2, hits give low values 1.03 | S. cerevisiae deletion strains, locus YLR027C, strain aat2, hits give low values 1.01 | S. cerevisiae deletion strains, locus YLR039C, strain RIC1, hits give low values 0.993 | S. cerevisiae deletion strains, locus YLR058C, strain SHM2, hits give low values 1.01 | S. cerevisiae deletion strains, locus YLR102C, strain apc9, hits give low values 1.02 | S. cerevisiae deletion strains, locus YLR113W, strain HOG1, hits give low values 0.997 | S. cerevisiae deletion strains, locus YLR221C, strain rsa3, hits give low values 1.03 | S. cerevisiae deletion strains, locus YLR258W, strain gsy2, hits give low values 1.03 | S. cerevisiae deletion strains, locus YLR262C, strain YPT6 (second series), hits give low values 1.05 | S. cerevisiae deletion strains, locus YLR262C, strain YPT6, hits give low values 0.999 | S. cerevisiae deletion strains, locus YLR268W, strain sec22, hits give low values 1.01 | S. cerevisiae deletion strains, locus YLR320W, strain mms22, hits give low values 1.02 | S. cerevisiae deletion strains, locus YLR330W, strain CHS5, hits give low values 1.01 | S. cerevisiae deletion strains, locus YLR342W, strain FKS1 (second series), hits give low values 1.04 | S. cerevisiae deletion strains, locus YLR342W, strain FKS1, hits give low values 1.02 | S. cerevisiae deletion strains, locus YLR357W, strain rsc2, hits give low values 0.986 | S. cerevisiae deletion strains, locus YLR370C, strain arc18, hits give low values 1.03 | S. cerevisiae deletion strains, locus YLR371W, strain rom2, hits give low values 1.02 | S. cerevisiae deletion strains, locus YLR384C, strain iki3, hits give low values 1.04 | S. cerevisiae deletion strains, locus YLR418C, strain cdc73, hits give low values 1.01 | S. cerevisiae deletion strains, locus YML016C, strain PPZ1, hits give low values 1 | S. cerevisiae deletion strains, locus YML032C, strain rad52, hits give low values 1.03 | S. cerevisiae deletion strains, locus YML120C, strain ndi1, hits give low values 1.02 | S. cerevisiae deletion strains, locus YML124C, strain tub3, hits give low values 1.02 | S. cerevisiae deletion strains, locus YMR058W, strain fet3, hits give low values 1.01 | S. cerevisiae deletion strains, locus YMR078C, strain ctf18, hits give low values 1.02 | S. cerevisiae deletion strains, locus YMR125W, strain sto1, hits give low values 1.02 | S. cerevisiae deletion strains, locus YMR129W, hits give low values 1.01 | S. cerevisiae deletion strains, locus YMR205C, strain PFK2, hits give low values 1.01 | S. cerevisiae deletion strains, locus YMR223W, strain ubp8, hits give low values 1.02 | S. cerevisiae deletion strains, locus YMR231W, strain pep5, hits give low values 1.01 | S. cerevisiae deletion strains, locus YMR263W, strain SAP30, hits give low values 1.02 | S. cerevisiae deletion strains, locus YMR307W, strain GAS1, hits give low values 1.03 | S. cerevisiae deletion strains, locus YNL067W, strain RPL9B, hits give low values 1.01 | S. cerevisiae deletion strains, locus YNL071W, strain lat1, hits give low values 1 | S. cerevisiae deletion strains, locus YNL128W, strain TEP1, hits give low values 1.01 | S. cerevisiae deletion strains, locus YNL153C, strain GIM3, hits give low values 1.01 | S. cerevisiae deletion strains, locus YNL183C, strain NPR1, hits give low values 0.982 | S. cerevisiae deletion strains, locus YNL209W, strain ssb2, hits give low values 0.999 | S. cerevisiae deletion strains, locus YNL233W, strain BNI4, hits give low values 0.991 | S. cerevisiae deletion strains, locus YNL248C, strain rpa49, hits give low values 1.02 | S. cerevisiae deletion strains, locus YNL250W, strain rad50, hits give low values 1.02 | S. cerevisiae deletion strains, locus YNL271C, strain bni1, hits give low values 1.02 | S. cerevisiae deletion strains, locus YNL298W, strain CLA4, hits give low values 1.02 | S. cerevisiae deletion strains, locus YNL307C, strain MCK1, hits give low values 1.04 | S. cerevisiae deletion strains, locus YNL322C, strain KRE1 (second series), hits give low values 1 | S. cerevisiae deletion strains, locus YNL322C, strain KRE1, hits give low values 1.01 | S. cerevisiae deletion strains, locus YNR049C, strain mso1, hits give low values 1.02 | S. cerevisiae deletion strains, locus YNR052C, strain pop2, hits give low values 1.02 | S. cerevisiae deletion strains, locus YOL006C, strain TOP1, hits give low values 1.05 | S. cerevisiae deletion strains, locus YOL012C, strain htz1 1.12 | S. cerevisiae deletion strains, locus YOL147C, strain pex11, hits give low values 1.01 | S. cerevisiae deletion strains, locus YOR001W, strain rrp6, hits give low values 1.02 | S. cerevisiae deletion strains, locus YOR061W, strain CKA2, hits give low values 1.01 | S. cerevisiae deletion strains, locus YOR069W, strain VPS5, hits give low values 1 | S. cerevisiae deletion strains, locus YOR070C, strain gyp1, hits give low values 1.02 | S. cerevisiae deletion strains, locus YOR080W, strain dia2, hits give low values 1.02 | S. cerevisiae deletion strains, locus YOR083W, strain WHI5, hits give low values 1.01 | S. cerevisiae deletion strains, locus YOR106W, strain vam3, hits give low values 1.01 | S. cerevisiae deletion strains, locus YOR136W, strain idh2, hits give low values 1.01 | S. cerevisiae deletion strains, locus YOR144C, strain elg1, hits give low values 1.02 | S. cerevisiae deletion strains, locus YOR184W, strain ser1, hits give low values 1.04 | S. cerevisiae deletion strains, locus YOR231W, strain MKK1, hits give low values 1.04 | S. cerevisiae deletion strains, locus YOR265W, strain rbl2, hits give low values 1.03 | S. cerevisiae deletion strains, locus YOR270C, strain vph1, hits give low values 1.05 | S. cerevisiae deletion strains, locus YOR290C, strain snf2, hits give low values 1.03 | S. cerevisiae deletion strains, locus YOR316C, strain cot1, hits give low values 1.03 | S. cerevisiae deletion strains, locus YPL051W, strain arl3, hits give low values 1.01 | S. cerevisiae deletion strains, locus YPL055C, strain LGE1, hits give low values 1 | S. cerevisiae deletion strains, locus YPL078C, strain atp4, hits give low values 1.01 | S. cerevisiae deletion strains, locus YPL106C, strain sse1, hits give low values 1 | S. cerevisiae deletion strains, locus YPL240C, strain hsp82, hits give low values 1.02 | S. cerevisiae deletion strains, locus YPL241C, strain CIN2, hits give low values 1.02 | S. cerevisiae deletion strains, locus YPL256C, strain CLN2, hits give low values 1.05 | S. cerevisiae deletion strains, locus YPR119W, strain clb2, hits give low values 1.02 | S. cerevisiae deletion strains, locus YPR141C, strain kar3, hits give low values 1.02 | S. cerevisiae deletion strains, locus YPR163C, strain tif3, hits give low values 1.02 | S. cerevisiae deletion strains, locus YPR167C, strain met16, hits give low values 1.02 | S. cerevisiae deletion strains, strain wtn01, hits give low values 1.02 | S. cerevisiae strains, strain wild type, hits give low values 1.02
